Hit rate of the full screen: of about 48,000 compounds, about 13,000 (27%) showed an effect of 50% or more. This is one part of the list.
test system: Wolbachia pipientis; assay: Anti-Wolbachia Cell-Based Screen; type: functional; set-up: scale not given: in the data most compounds retested in dose-response had high values; settings: 5 µM

| Structure (SMILES) | Percent Effect |
| --- | --- |
| O=C(Cc1cccc(F)c1)N1CCN2C[C@H](Oc3cncnc3)C[C@H]2C1.O=C(O)C(F)(F)F | 1.194% |
| CN1CCN(Cc2ccco2)Cc2cccnc21 | 10.4% |
| CC1CCN(C[C@H]2CN3CC[C@H]2C[C@@H]3CNC(=O)Nc2ccsc2)CC1 | 0.4847% |
| Cc1cccnc1CN1CCC2(CC(Nc3ccncn3)C2)C1 (configuration not stated) | 130.7% |
| CN(Cc1nc2ccsc2c(=O)[nH]1)C[C@@H]1CCCN2CCCC[C@H]12 | 9.481% |
| O=C(c1cn(Cc2ccccc2)c2ncccc12)N1CCOCC1 | 115.6% |
| c1cncc(NCCNC2CCCNC2)c1 (configuration not stated) | 1.696% |
| CN1CCC(N(C)c2ccccc2CNCc2ccco2)CC1 | 13.84% |
| Cc1cc(CN2CC[C@H]3C[C@@H](c4nc(C5CC5)cs4)O[C@@H]3C2)no1 | 106.4% |
| CCCN1CCN(C(=O)Cc2nc(-c3ccco3)oc2C)CC1 | 1.326% |
| CCCn1cc(C(=O)NCCS(N)(=O)=O)c2ccccc21 | 15.61% |
| CNC(=O)[C@H]1C[C@@H]2CN(C(=O)c3ccc(C)nc3)C[C@@H]2N1C | -27.99% |
| CNC(=O)[C@@H]1C[C@H]2CN(C(=O)c3ccccn3)C[C@H]2N1C(C)C | -10.28% |
| Cn1cc(CN2CC[C@]3(C[C@H](Oc4ccccn4)CO3)C2)cn1.O=C(O)C(F)(F)F.O=C(O)C(F)(F)F | 102.3% |
| CC(Cn1ccnc1)NCc1n[nH]c2c1CCC2 (configuration not stated) | -9.016% |
| CN(C)CCN1CCN(Cc2nccs2)Cc2cccnc21.O=C(O)C(F)(F)F.O=C(O)C(F)(F)F.O=C(O)C(F)(F)F | 88.3% |
| CNS(=O)(=O)CC(=O)NC(C)Cc1ccccc1Br (configuration not stated) | -19.16% |
| COc1ccc(-n2nnnc2C2(NCc3ccco3)CCCCC2)cc1 | 77.41% |
| O=C(O)C(F)(F)F.O=C(O)C(F)(F)F.O=S(=O)(C1CC1)N1CCC2(CCCN(Cc3ccccn3)C2)C1 (configuration not stated) | 113.2% |
| Cc1noc(C)c1CN1CC[C@H]2OCC[C@@]2(C(=O)N2CCCO2)C1.O=C(O)C(F)(F)F | -1.065% |
| CS(=O)(=O)NC[C@H]1OC[C@@H]2CN(Cc3cccnc3)CC[C@@H]21 | 117.5% |

| Structure (SMILES) | Percent Effect |
| --- | --- |
| CS(=O)(=O)NC1CC2(CCN(CCF)CC2)Oc2ccccc21.O=C(O)C(F)(F)F (configuration not stated) | 90.28% |
| Cc1ncccc1OCC(=O)N1CCN[C@H]2CS(=O)(=O)C[C@H]21 | -3.722% |
| COCCN1CCN(S(=O)(=O)C2CC2)Cc2ccc(C)nc21.O=C(O)C(F)(F)F | 0.9634% |
| CC1=N[C@@]2(CC[C@@H]3CN(CC(C)C)C[C@@H]32)C(=O)N1 | -12.28% |
| COc1ccc(C(=O)C2CCCN(Cc3ccncc3)C2)c(OC)c1 (configuration not stated) | -2.027% |
| O=C(O)C(F)(F)F.O=C(O)C(F)(F)F.O=C1CC2(CCN(Cc3cccnc3)C2)CN1c1cncnc1 (configuration not stated) | -5.386% |
| CS(=O)(=O)c1ccc(CC(=O)N2CCN3CCNC(=O)C3C2)cc1 (configuration not stated) | -12.31% |
| Cl.O=C(N[C@H]1CN[C@H]2CCCO[C@H]21)c1ccno1 | -7.03% |
| O=C(Nc1cccnc1)[C@H]1CN(Cc2ccco2)C[C@H]2OCC[C@@H]12.O=C(O)C(F)(F)F.O=C(O)C(F)(F)F | -18.85% |
| Cc1ncc(CN2CCC3(CCCN(CC4CCC4)C3)C2)cn1 (configuration not stated) | 97.43% |
| CS(=O)(=O)N1CCC(C(=O)N2CCC3(CC2)OCCCO3)CC1 | 6.012% |
| O=C(c1c[nH]c(=O)c(Cl)c1)N1C[C@@H]2CC[C@H](C1)N(CC1CCC1)C2 | 97.45% |
| COC(=O)C(CO)NC(=O)c1cn(Cc2ccccc2F)nn1 (configuration not stated) | -17.52% |
| Cn1ccnc1CN1C[C@@H]2OCCN(c3ncccn3)[C@@H]2C1 | 7.273% |
| O=C(C[C@H]1[C@H]2CN(Cc3ccncc3)C[C@@H]12)N1CCCC1.O=C(O)C(F)(F)F.O=C(O)C(F)(F)F | 16.46% |
| COCCCN1CCCCC12CC(=O)N(Cc1ccccn1)C2 (configuration not stated) | -0.9294% |
| CN(Cc1cncnc1)[C@H]1CN(CC2CC2)[C@@H]2CCCO[C@@H]21.O=C(O)C(F)(F)F.O=C(O)C(F)(F)F | -10.71% |
| COCC1CC2(CCN(c3ccccn3)CC2)CN1C(C)C.O=C(O)C(F)(F)F.O=C(O)C(F)(F)F (configuration not stated) | 104.7% |
| COC(=O)N1CC2(CCNCC2)c2cc(Cl)ccc21.Cl | 101.7% |
| O=C(O)C(F)(F)F.O=C1[C@H]2CN(Cc3ccccc3)C[C@H]2CN1c1cncnc1 | 5.118% |
| CN(C)CCN1CCCC12CCN(C(=O)c1ccncc1)CC2.O=C(O)C(F)(F)F.O=C(O)C(F)(F)F | 105% |

| Structure (SMILES) | Percent Effect |
| --- | --- |
| Cn1cc(CN2CCN3C[C@H](Oc4cccnc4)C[C@H]3C2)cn1 | -3.726% |
| Cc1ccc2nc(C)c(C)c(C(=O)N[C@H]3COC[C@@H]3N3CCCC3)c2c1 | -0.09991% |
| O=C(NC1CCC1)[C@H]1C[C@H]2NCCO[C@@H]2C1 | -2.9% |
| Cc1nc(CN2CCOCC3(CCN(c4ncccn4)C3)C2)cs1.O=C(O)C(F)(F)F.O=C(O)C(F)(F)F (configuration not stated) | -16.84% |
| CC(C)CN1CCC2(CC1)C(=O)Nc1ccc(C(=O)N(C)C)cc12.O=C(O)C(F)(F)F | -3.196% |
| O=C(NCC1CC1)[C@@H]1C[C@@H]2OCCN[C@@H]2C1.O=C(O)C(F)(F)F | 8.68% |
| CC(C)(CNc1ccc(C#N)c(C(F)(F)F)c1)C(N)=O | -0.8311% |
| Oc1cccc2ccc(CN3CCC4(CCNCC4)C3)nc12 | 2.778% |
| CN1C(=O)C2(CCN(Cc3cccnc3)CC2)c2cccc(F)c21.Cl | 9.194% |
| CN(c1ncccc1C#N)C1CCN(CCc2ccncc2)CC1 | -9.489% |
| CN(C)CCN1CCN(CC2CC2)c2ncccc2C1 | 104.8% |
| CC(=O)N1C[C@H]2CNC[C@@]2(C(=O)NCCNc2ccncc2C)C1 | -5.626% |
| CC(C)N1CCC2(CC1)C(=O)N(c1cccnc1)c1ccc(F)cc12.Cl | -1.595% |
| Cl.N#CC1(C(=O)NCC2CCC3(CCNCC3)O2)CC1 (configuration not stated) | -12.24% |
| CC(C)Oc1ccc(C(O)CNCc2ccccc2C(F)(F)F)cc1 (configuration not stated) | -32.82% |
| Cc1nc(C)c(CC(=O)N2C[C@@H]3CC[C@H](C2)N(CC2CC2)C3)s1 | 5.812% |
| Cc1ccc(CN2CC[C@H]3[C@H]2CC(=O)N3c2cccnc2)o1.O=C(O)C(F)(F)F.O=C(O)C(F)(F)F | 1.465% |
| CC(=O)N1CC[C@H]2N(C)CC[C@@]2(C(=O)Nc2cccnc2)CC1 | 115.3% |
| CC(C)N1CC[C@@H]2OC[C@H](C(=O)Nc3cccnc3)C[C@@H]2C1.O=C(O)C(F)(F)F.O=C(O)C(F)(F)F | 84.8% |
| N#Cc1cccc(N2CCCC3(CNCCO3)C2)n1.O=C(O)C(F)(F)F.O=C(O)C(F)(F)F (configuration not stated) | 1.133% |
| Cc1cc(NC2CC3(CCN(Cc4ncccc4F)C3)C2)ncn1 (configuration not stated) | 100.5% |

| Structure (SMILES) | Percent Effect |
| --- | --- |
| CCn1ccnc1CN1CCCN(C(=O)Cc2ccc(C)nc2)CC1 | -2.19% |
| Cc1cc(C)nc(Nc2ccc(C3CCCCN3)cn2)n1 (configuration not stated) | 126% |
| Cc1nc(CN2CC[C@H]3[C@H]2CCN3c2ncccn2)cs1.O=C(O)C(F)(F)F.O=C(O)C(F)(F)F.O=C(O)C(F)(F)F | -7.266% |
| Cc1nc(C)c(CC(=O)N2C[C@@H]3CC[C@H](C2)N(CC2CCC2)C3)c(=O)[nH]1 | -4.383% |
| CC1CN(C)CCN1C(=O)COc1cccc(Oc2ccccn2)c1 (configuration not stated) | 82.16% |
| Cc1ccc(O[C@@H]2C[C@H]3CN(c4ncc(F)cn4)CCN3C2)cc1.O=C(O)C(F)(F)F.O=C(O)C(F)(F)F | 83.44% |
| Cc1cc(CN2CC[C@]3(C[C@@H](OCC(=O)N(C)C)CO3)C2)no1.O=C(O)C(F)(F)F | 25.8% |
| Cc1ccccc1CC(C)NCc1c(C)nn(C)c1N1CCOCC1.Cl (configuration not stated) | 6.405% |
| CO[C@H]1CCN(C2CCC2)[C@@H]2CN(Cc3ccncc3)C[C@H]12.O=C(O)C(F)(F)F.O=C(O)C(F)(F)F.O=C(O)C(F)(F)F | 1.676% |
| Cc1ccnc(CC(C)N(C)Cc2ccc3c(c2)CCO3)c1 (configuration not stated) | 8.665% |
| Cc1cccc(Nc2ccc(C3CCCCN3)cn2)n1 (configuration not stated) | 86.37% |
| Cc1noc(C)c1CN1CC[C@@H]2O[C@@H](COCC3CC3)CC[C@@H]21.O=C(O)C(F)(F)F | -0.7071% |
| O=C(N[C@H]1COC[C@@H]1N1CCCC1)c1csc(-c2cccs2)n1 | 103.2% |
| NC(=O)c1cnn2c1NCC(CNCC1(c3ccccc3)CCC1)C2 (configuration not stated) | 92.2% |
| COCc1cncc2c1CCN(Cc1cccnc1)C2 | 101.9% |
| Cc1ccc2c(n1)N(C)CCN(Cc1cnn(C)c1)C2 | 75.85% |
| COCCNC(=O)C[C@@H]1COC[C@H]2CN(Cc3cccnc3)C[C@@H]12 | 116.3% |
| CC(C)(C)n1cc(C2=CCN(CCN3CCCCCC3)CC2)cn1 | -14.66% |
| O=C(c1cnc(-c2ccccc2)s1)N1CCC2(CC1)OCCO2 | -4.517% |
